Some test systems named below: 786-0 renal; MALME-3M melanoma; MDA-MB-231 breast; SF-268 CNS; SF-295 CNS; UACC-257 melanoma; UACC-62 melanoma; SK-MEL-2 melanoma; EKVX NSCLC; SN12C renal; UO-31 renal; TK-10 renal; CAKI-1 renal; A498 renal; OVCAR-8 ovarian; OVCAR-5 ovarian; IGROV1 ovarian; OVCAR-3 ovarian; HS 578T breast; NCI/ADR-RES ovarian.
Common to all, as to test: NCI-60 one-dose screen, 48 h (100 = growth as untreated, 0 = no growth, -100 = all killed)
Holding throughout (conditions): 10 µM

About 83,000 compounds went through this panel and 20% of them were active in at least one assay; those are over-represented in the sample as a whole.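 Compound tested at a single concentration for 48 hours in 96-well plates; a percent growth value below 10 was scored as active.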 A number with no mark means an inactive call. Activity calls are given as the source filed them.

`CC1[C@H]2[C@H](C[C@H]3[C@@H]4CC=C5c6sc(Nc7cccc(Cl)n7)nc6CC[C@]5(C)[C@H]4CC[C@@]32C)O[C@]12CC[C@@H](C)CO2` (stereo not given in full): the growth in the assay on 786-0 renal was 105%; with MALME-3M melanoma, 117%; in the assay with MDA-MB-231 breast, 82.4%; in the assay on SF-268 CNS, 86.9%; in the assay with SF-295 CNS, 109%; with UACC-257 melanoma it was 82%. In addition, the growth with UACC-62 melanoma was 54.5%; with SK-MEL-2 melanoma, 76.9%; in the assay with EKVX NSCLC it was 83.8%; in the assay with SN12C renal it was 94.5%; in the assay with UO-31 renal it was 85.4%; in the assay on TK-10 renal it was 171%. In addition, the growth in the assay on CAKI-1 renal is 84.8%; in the assay on A498 renal, 92.6%; in the assay on OVCAR-8 ovarian, 74.2%; in the assay with OVCAR-5 ovarian it was 113%; in the assay on IGROV1 ovarian it was 99.2%; in the assay with OVCAR-3 ovarian, 93.7%. Further, the growth with HS 578T breast was 106%; with NCI/ADR-RES ovarian, 94%.

Take `O=C(CSc1nc2ccccc2c(=O)n1-c1ccc(Cl)cc1)Nc1ccc(-c2nc3ccc([N+](=O)[O-])cc3[nH]2)cc1`: the growth in the assay with 786-0 renal was 53.7%; with MALME-3M melanoma, 21.7%; in the assay with MDA-MB-231 breast, 42.7%; in the assay with SF-268 CNS, 38.4%; in the assay on SF-295 CNS it was 23.7%; with UACC-257 melanoma it was 36%. Also, the growth in the assay with UACC-62 melanoma was 36.9%; in the assay with SK-MEL-2 melanoma, 34.4%; in the assay on EKVX NSCLC, 35.9%; with SN12C renal, 42.9%; in the assay on UO-31 renal, 74.3%; in the assay with TK-10 renal, 89.9%. Also, the growth in the assay with CAKI-1 renal is 40.8%; in the assay on A498 renal it was 81.7%; in the assay on OVCAR-8 ovarian, -87.5% (active); with OVCAR-5 ovarian it was 92.6%; in the assay on IGROV1 ovarian, 64.2%; in the assay on OVCAR-3 ovarian it was 19.4%. The growth is 11.8% with HS 578T breast and 61.3% with NCI/ADR-RES ovarian.

Turning to `O=C(Nc1ccc(OCc2ccc(F)cc2)cc1)Nc1ccc(Cl)c(C(F)(F)F)c1`, the growth is 13.5% with 786-0 renal; -10.2% (active) in the assay with MALME-3M melanoma; 6.32% (active) in the assay with MDA-MB-231 breast; 39% in the assay on SF-268 CNS; -30.4% (active) with SF-295 CNS; -1.33% (active) in the assay on UACC-257 melanoma. Further, the growth with UACC-62 melanoma is 6.53% (active); in the assay with SK-MEL-2 melanoma, -34.7% (active); in the assay with EKVX NSCLC, 8.3% (active); in the assay on SN12C renal, 21.9%; with UO-31 renal it was 7.5% (active); in the assay with TK-10 renal, 20.2%. Also, the growth in the assay with CAKI-1 renal is 2.77% (active); in the assay on A498 renal it was -9.28% (active); in the assay with OVCAR-8 ovarian it was 12.8%; in the assay with OVCAR-5 ovarian, 31.9%; with IGROV1 ovarian, 43.6%; with OVCAR-3 ovarian, 34.5%. The growth with HS 578T breast is 24%; in the assay with NCI/ADR-RES ovarian, 4.62% (active).

(Values after PubChem BioAssay (NCI).)
